In the supplement of paper PMC7156485:
Where “and” joins values, the source holds several entries; their conditions need not be identical. Identical values can stand only once. ± gives the standard deviation of the averaged measurements.

Assays:
Conditions in all cases: concentration: 10 µM; 24 h
HCC1569 [1] = experiment: cell number relative to DMSO (% of DMSO); higher = more cells (less growth inhibition / toxicity)
Outline: (§1)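 Using 384-well plates with 800 cells per well in RPMI plus 10% FBS, HCC1569 and TDF cells were exposed to compounds at 10 µM, in triplicate, for 24 h at 37 °C. Imaging of six fields per well at ×10 followed H1.0 and DAPI staining. The reported quantity, H1.0 nuclear intensity or cell number, is a median of replicates given as percent of the plate control, and HCC1569 values were smoothed for positional effects.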

TDF [2] = experiment: as above
Outline: as §1

TDF [3] = experiment: H1.0 immunofluorescence intensity relative to DMSO (% of DMSO); higher = stronger H1.0 induction, active = 120 or more
Outline: as §1

HCC1569 [4] = experiment: H1.0 immunofluorescence intensity relative to DMSO (% of DMSO); higher = stronger H1.0 induction, active = 140 or more
Outline: as §1
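Wherever H1.0 immunofluorescence intensity relative to DMSO is given: TDF is a line of transformed human dermal fibroblasts of mesenchymal origin.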
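Wherever cell number relative to DMSO is given: TDF denotes transformed human dermal fibroblasts of mesenchymal origin.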

Row | Compound | cell number (HCC1569 [1]) | cell number (TDF [2]) | H1.0 immunofluorescence intensity (TDF [3]) | H1.0 immunofluorescence intensity (HCC1569 [4])
1 | CCCCCC=CCC=CCC=CCC=CCCCCCC(=O)O [7(Z), 10(Z), 13(Z), 16(Z)-Ocosatetraenoic Acid] | 100 | 114 | 89.2 (inactive) | 106 (inactive)
2 | CC(C)(C(=O)O)c1ccc(C(O)CCCN2CCC(C(O)(c3ccccc3)c3ccccc3)CC2)cc1.Cl (centres undefined) [Fexofenadine hydrochloride] | 105 | 111 | 91.2 (inactive) | 90.5 (inactive)
3 | C[N+](C)(C)CCO.[Br-] [Choline bromide] | 104 | 108 | 96.9 (inactive) | 98 (inactive)
4 | CCC(C)C1OC2(CCC1C)CC1CC(CC=C(C)C(OC3CC(OC)C(OC4CC(OC)C(O)C(C)O4)C(C)O3)C(C)C=CC=C3COC4C(O)C(C)=CC(C(=O)O1)C34O)O2 (centres undefined) [Ivermectin] | 102 ± 2.5 | 103 ± 8.2 | 92.8 (inactive) | 93.7 (inactive)
5 | COc1ccc(-c2cc(=O)c3c(O)cc(OC4OC(COC5OC(C)C(O)C(O)C5O)C(O)C(O)C4O)cc3o2)cc1O (centres undefined) [Diosmin] | 104 | 107 | 91.8 (inactive) | 92 (inactive)
6 | CC(Cc1ccc(O)c(O)c1)C(C)Cc1ccc(O)c(O)c1 (centres undefined) | 72.5 and 72.1 | 108 and 87.9 | 100 (inactive) and 95.2 (inactive) | 116 (inactive) and 122 (inactive)
7 | CNCC(O)c1ccc(O)c(O)c1.O=C(O)C(O)C(O)C(=O)O (single isomer, unassigned; (-)) [(-)-Epinephrine bitartrate] | 100 | 107 | 90.8 (inactive) | 82.3 (inactive)
8 | CC(C)=CCCC(C)(O)C1CCC2(C)C1CCC1C3(C)CCC(=O)C(C)(C)C3CCC12C (centres undefined) [Dipterocarpol] | 95.8 | 102 | 97.8 (inactive) | 82.7 (inactive)
9 | CC(=O)OC1C(=O)C2(C)C(O)CC3OCC3(OC(C)=O)C2C(OC(=O)c2ccccc2)C2(O)CC(OC(=O)C(O)C(NC(=O)c3ccccc3)c3ccccc3)C(C)=C1C2(C)C (centres undefined) [Taxol] | 60.2 ± 4.1 | 10.1 ± 1.7 | 174 (active) | 132 (inactive)
10 | COC(=O)C1C(O)CCC2CN3CCc4c([nH]c5ccccc45)C3CC21.Cl (centres undefined) [Rauwolscine] | 103 | 99.5 | 95.5 (inactive) | 95.6 (inactive)
11 | CCCCCC(O)C=CC=CCCCCCCCCCC(=O)O (centres undefined) | 99.4 | 90.3 | 95.7 (inactive) | 96.8 (inactive)
12 | COc1ccc2ccc(=O)oc2c1CC=C(C)C [Osthole] | 97.3 | 92.5 | 103 (inactive) | 99.9 (inactive)
13 | COc1ccc(Cl)cc1C(=O)NCCc1ccc(S(=O)(=O)NC(=O)NC2CCCCC2)cc1 [Glyburide] | 107 | 102 | 90.2 (inactive) | 109 (inactive)
14 | O=C(Nc1nc2ccc(NC(=O)C34CC5CC(CC(C5)C3)C4)cc2s1)c1ccccc1 | 45 | 20.4 | 170 (active) | 146 (active)
15 | O=C(NC(CO)C(O)c1ccc([N+](=O)[O-])cc1)C(Cl)Cl (centres undefined) [Chloramphenicol] | 100 | 92.2 | 93.1 (inactive) | 112 (inactive)
16 | CCOC(=O)C(CCc1ccccc1)NC(C)C(=O)N1CCCC1C(=O)O (centres undefined) [Enalapril] | 104 | 106 | 98.8 (inactive) | 118 (inactive)
17 | CSc1ccc2c(c1)N(CCC1CCCCN1C)c1ccccc1S2.Cl (centres undefined) [Thioridazine hydrochloride] | 86.6 | 90.6 | 110 (inactive) | 155 (active)
18 | O=C1C(SCCO)=C(SCCO)C(=O)c2ccccc21 [2,3-bis[(2-hydroxyethyl)sulfanyl]naphthoquinone] | 36.5 | 84.6 | 103 (inactive) | 446 (active)
19 | CN1CCC(=C2c3ccccc3CC(=O)c3sccc32)CC1 [Ketotifen] | 104 | 102 | 97.6 (inactive) | 124 (inactive)
20 | CC1COc2c(C3(N)CC3)c(F)cc3c(=O)c(C(=O)O)cn1c23 (centres undefined) [Pazufloxacin] | 104 | 110 | 94.1 (inactive) | 104 (inactive)
21 | COc1c(O)c2c(=O)cc(OC)c3c4c(OC)cc(=O)c5c(O)c(OC)c6c(c(c1CC(C)(O)C6C(C)=O)c23)c54 (centres undefined) [Hypocrellin A] | 75.8 | 67.1 | 97.2 (inactive) | 108 (inactive)
22 | COc1c(O)cc2oc(-c3ccc(O)cc3)cc(=O)c2c1O [5,7-dihydroxy-2-(4-hydroxyphenyl)-6-methoxy-4H-chromen-4-one] | 92.6 | 102 | 88 (inactive) | 106 (inactive)
23 | NC(CO)(CO)CO.O=C(c1ccccc1)c1ccc2n1CCC2C(=O)O (centres undefined) [Ketorolac tris salt] | 101 | 111 | 94.5 (inactive) | 94.1 (inactive)

Row | Compound | cell number (HCC1569 [1]) | cell number (TDF [2]) | H1.0 immunofluorescence intensity (TDF [3]) | H1.0 immunofluorescence intensity (HCC1569 [4])
24 | COc1cc(OC)c2cc(-c3ccncc3)cnc2c1.Cl.Cl [5,7-dimethoxy-3-(4-pyridinyl)quinoline dihydrochloride] | 105 | 102 | 92.4 (inactive) | 105 (inactive)
25 | C=C(C)C1CCC2(C(=O)O)CCC3(C)C(CCC4C5(C)CCC(O)C(C)(C)C5CCC43C)C12 (centres undefined) [Betulinic acid] | 101 | 108 | 96.3 (inactive) | 97 (inactive)
26 | Cc1c(-c2cnccn2)ssc1=S [Oltipraz] | 105 | 101 | 97.9 (inactive) | 114 (inactive)
27 | C=CCN1CCc2cc(O)c(O)cc2C(c2ccccc2)C1 (racemic) | 101 | 108 | 90.9 (inactive) | 101 (inactive)
28 | COc1ccc2c(OC)c3ccoc3nc2c1OC [Skimmianine] | 100 | 98.2 | 99.1 (inactive) | 96.2 (inactive)
29 | CC1=CC(=O)C(C(C)C)=CC1=O [Thymoquinone] | 104 ± 1.4 | 102 ± 3.6 | 93.5 (inactive) | 93.3 (inactive)
30 | CC(C)(C)c1ccc(S(=O)(=O)Nc2ccc(-n3ccnc3)cc2)cc1 [Stem-Cell Factor/c-Kit Inhibitor, ISCK03] | 100 | 102 | 103 (inactive) | 99.6 (inactive)
31 | CN(CC=CC#CC(C)(C)C)Cc1cccc2ccccc12 [Terbinafine] | 104 | 110 | 99.6 (inactive) | 104 (inactive)
32 | COc1cc(-c2oc3cc(O)ccc3c(=O)c2O)ccc1O [Geraldol] | 85.9 | 73.9 | 95.2 (inactive) | 99.4 (inactive)
33 | CCCCCC(=O)CCC1C(O)CC(O)C1CC=CCCCC(=O)O (centres undefined) [13,14-Dihydro-15-keto-prostaglandin F2a] | 99.9 | 94 | 90.1 (inactive) | 98.2 (inactive)
34 | c1ccc2c(Oc3nc(Nc4ccc(N5CCOCC5)cc4)c4ncn(C5CCCCC5)c4n3)cccc2c1 | 84.3 | 92.2 | 101 (inactive) | 150 (active)
35 | O=c1oc2cc(O)ccc2c2oc3cc(O)ccc3c12 [Coumestrol] | 99.9 | 91.8 | 97.6 (inactive) | 94.6 (inactive)
36 | CCCOc1ccc(C=C2SC(=O)NC2=O)cc1 [PIM1/2 Kinase Inhibitor VI] | 106 | 110 | 103 (inactive) | 98.1 (inactive)
37 | COc1cc2c(cc1O)CCC1C2CCC2(C)C(O)CCC12 (centres undefined) [2-methoxyestradiol] | 54.3 | 11.5 | 156 (active) | 156 (active)
38 | Cl.NC(N)=NCCNS(=O)(=O)c1cccc2cnccc12 [HA-1004 hydrochloride] | 103 | 116 | 87.2 (inactive) | 88.4 (inactive)
39 | CCOC(=O)[C@@H](N)CCC(=O)N[C@@H](CSCc1ccccc1)C(=O)N[C@@H](C(=O)OCC)c1ccccc1 | 97.6 | 100 | 92.9 (inactive) | 109 (inactive)
40 | C#Cc1cccc(Nc2ncnc3cc(OCCOC)c(OCCOC)cc23)c1 [Erlotinib] | 94.8 ± 8 | 94.5 ± 3.9 | 91.3 (inactive) | 108 (inactive)
41 | COC1=C(OC)C(=O)C(CCCCCCCCCCO)=C(C)C1=O [Idebenone] | 101.26 ± 0.079 | 96.02 ± 0.62 | 101 (inactive) | 102 (inactive)
42 | Cl.NC(N)=NC(N)=Nc1cccc(Cl)c1 [1-(m-Chlorophenyl)-biguanide hydrochloride] | 102 | 97.2 | 93.4 (inactive) | 97.1 (inactive)
43 | COC(C(=O)C(O)C(C)O)C1Cc2cc3cc(OC4CC(OC5CC(O)C(O)C(C)O5)C(O)C(C)O4)c(C)c(O)c3c(O)c2C(=O)C1OC1CC(OC2CC(OC3CC(C)(O)C(O)C(C)O3)C(O)C(C)O2)C(O)C(C)O1 (centres undefined) [Mithramycin A] | 68.7 | 29.9 | 109 (inactive) | 112 (inactive)
44 | CN(C)CCC(c1ccc(Br)cc1)c1ccccn1.O=C(O)C=CC(=O)O (single isomer, unassigned; (+)) [(+)-Brompheniramine maleate] | 96.5 | 79.5 | 113 (inactive) | 102 (inactive)
45 | Cl.O=C(O)C1=CCCN(CCON=C(c2ccccc2)c2ccccc2)C1 [NO-711 hydrochloride] | 100 | 93.9 | 94.2 (inactive) | 97.9 (inactive)
46 | CC1CCC2(OC1)OC1CC3C4CCC5CC(O)CCC5(C)C4CCC3(C)C1C2C (centres undefined) [Sarsasapogenin] | 100 | 105 | 106 (inactive) | 107 (inactive)
